In PubChem BioAssay (Tox21):
Unmarked numbers belong to inactive results. Inconclusive results are not listed. Where a call stands in place of a potency, no number is given. Activity calls are given as the source filed them. Unless noted, calls come from the whole dose curve; as a rule, active = well fitted curve in the direction sought with a large enough effect in the repeat runs; inconclusive = weak or mixed curves; inactive = no such curve, though single readings can be large; an effect the other way counts as inactive or inconclusive.

Assays:
[1] = qHTS assay for small molecules that induce genotoxicity in human embryonic kidney cells expressing luciferase-tagged ATAD5 (AID 651632); note: nearly all actives have a fitted effect of over 15% in size
Outline: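 Luminescence read-out: after 16 hr compound exposure at 37C, ATAD5-luciferase HEK293T cells received Amplite, 30 min RT, then CCD imaging. A rise in signal marks genotoxic stress.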

[2] = qHTS assay for small molecule agonists of the p53 signaling pathway - cell viability (AID 651633; calls by dose curve; note: nearly all actives have a fitted effect of over 30% in size; note: potency is the fitted concentration of half-maximal effect)
Outline: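 Viability counter-read: CellTiter-Glo luminescence (30 min, room temperature) in the same p53RE-bla plates. These plates had been exposed to compounds for 16 h at 37 C.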

[3] = qHTS assay for small molecules that induce genotoxicity in human embryonic kidney cells expressing luciferase-tagged ATAD5 - cell viability (AID 651634; calls by dose curve; note: nearly all actives have a fitted effect of over 25% in size; note: potency is the fitted concentration of half-maximal effect)
Outline: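 HEK293T ATAD5-luc cells, 2,000/well; compound 15.5 hr, 37C/5% CO2; CellTiter-Fluor 30 min, 37C; fluorescence read.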

[4] = qHTS assay for small molecule disruptors of the mitochondrial membrane potential - cell viability (AID 720634; calls by dose curve;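 note: human HepG2 liver cancer cells; series mostly up to about 83 µM; nearly all actives have a fitted effect of over 20% in size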)
Outline: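 Luminescence from CellTiter-Glo (ATP content) gave viability in HepG2 cells, read in the same wells as the MMP dye assay after 1 hr compound exposure at 37 C.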

[5] = qHTS assay to test for compound auto fluorescence at 590 nm (red) in HepG2 cells (AID 720674)
Outline: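 We screened compounds on adherent HepG2 cells, incubating them for an hour at 37 C in 5% CO2 before reading emission at 590 nm under 540 nm excitation; values reflect equivalence to Rose Bengal sodium fluorescence.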

[6] = qHTS assay to test for compound auto fluorescence at 460 nm (blue) in HEK293 cells (AID 720678); note: potency is the fitted concentration of half-maximal effect
Outline: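 Intrinsic compound fluorescence is recorded in live HEK293 cultures after overnight incubation at 37C, 5% CO2, using excitation 405 nm and emission 460 nm. Values are referenced to triamterene.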

[7] = qHTS assay to test for compound auto fluorescence at 590 nm (red) in HEK293 cells (AID 720679)
Outline: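 Red autofluorescence, HEK293 cells: 2,000 cells/well; attach 4-5 hr 37C; add 23 nL cpd or DMSO; incubate o/n 37C 5% CO2; read Ex540/Em590; Rose Bengal sodium reference.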

[8] = qHTS assay to test for compound auto fluorescence at 535 nm (green) in HEK293 cells (AID 720680)
[9] = qHTS assay to test for compound auto fluorescence at 460 nm (blue) in HEK293 cell free culture (AID 720681); note: potency is the fitted concentration of half-maximal effect
Outline: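 Blue fluorescence (Ex 405/Em 460 nm, triamterene-equivalent) was read immediately after pin transfer of compound or DMSO into medium (DMEM, 10% FBS) without cells.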

[10] = qHTS assay to test for compound auto fluorescence at 535 nm (green) in HEK293 cell free culture (AID 720682)
Outline: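 DMEM + 10% FBS, cell-free; cpd or DMSO pinned in; Ex485/Em535 read; output as fluorescein-equivalent signal.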

[11] = qHTS assay to identify small molecule antagonists of the glucocorticoid receptor (GR) signaling pathway - cell viability counter screen (AID 720693); note: nearly all actives have a fitted effect of over 55% in size; note: potency is the fitted concentration of half-maximal effect
[12] = qHTS assay for identifying genotoxic compounds that show differential cytotoxicity against isogenic chicken DT40 cell lines with known DNA damage response pathways - Rad54/Ku70 mutant cell line (AID 743015); note: nearly all actives have a fitted effect of over 60% in size; note: potency is the fitted concentration of half-maximal effect
[13] = qHTS assay to identify small molecule antagonists of the estrogen receptor alpha (ER-alpha) signaling pathway - cell viability counter screen (AID 743074; calls by dose curve;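 note: HEK293 cells carrying ER-alpha-UAS-bla reporter stimulated with 17beta-estradiol; nearly all actives have a fitted effect of over 45% in size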; note: potency is the fitted concentration of half-maximal effect)
Aromatase (Homo sapiens) = Aromatase (Homo sapiens) (UniProt P11511); experiment: qHTS assay to identify aromatase inhibitors (AID 743083); note: nearly all actives have a fitted effect of over 55% in size; note: potency is the fitted concentration of half-maximal effect
Chain of Aromatase (Homo sapiens) (P11511 whole entry, looked up): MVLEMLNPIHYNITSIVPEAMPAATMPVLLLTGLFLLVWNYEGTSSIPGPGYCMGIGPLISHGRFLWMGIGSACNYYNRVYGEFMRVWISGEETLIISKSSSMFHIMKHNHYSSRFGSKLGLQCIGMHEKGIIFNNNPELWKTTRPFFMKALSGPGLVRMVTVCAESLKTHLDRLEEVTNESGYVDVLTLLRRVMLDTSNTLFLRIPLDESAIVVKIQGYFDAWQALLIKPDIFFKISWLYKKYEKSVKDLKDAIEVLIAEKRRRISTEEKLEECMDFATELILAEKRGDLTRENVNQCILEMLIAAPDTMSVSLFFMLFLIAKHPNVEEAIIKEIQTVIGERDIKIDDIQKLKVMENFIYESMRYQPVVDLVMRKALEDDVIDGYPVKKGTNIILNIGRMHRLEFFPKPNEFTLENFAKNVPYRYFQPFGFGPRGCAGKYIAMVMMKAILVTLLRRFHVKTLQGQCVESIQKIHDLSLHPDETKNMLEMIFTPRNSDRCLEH

[14] = qHTS assay to identify aromatase inhibitors - cell viability counter screen (AID 743084);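 note: cells stimulated with testosterone during compound exposure; nearly all actives have a fitted effect of over 55% in size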
[15] = qHTS assay to identify small molecule that activate the aryl hydrocarbon receptor (AhR) signaling pathway - cell viability counter screen (AID 743086); note: nearly all actives have a fitted effect of over 45% in size; note: potency is the fitted concentration of half-maximal effect
Outline: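 Cytotoxicity counter screen: CellTiter-Fluor signal (30 min, 37 C) in 4000 HepG2 cells/well carrying the DRE-luciferase reporter, following 24 h compound exposure at 37 C.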

[16] = qHTS assay to identify small molecule phospholipidosis (PLD) inducers (AID 1259344; active = well fitted curve in the direction sought with a large enough effect; an effect the other way counts as inactive or inconclusive)
Outline: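 Phospholipid accumulation was scored by imaging: fixed, Hoechst-counterstained HepG2 cells stained with LipidTOX Red after 24 h compound exposure at 37 C. Read-outs were pit count and pit intensity per well or per cell, with amiodarone and DMSO controls.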

[17] = qHTS assay to test for compound auto fluorescence at 590 nm (red) in HEK293 cell free culture (AID 720683)
Outline: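 Red-channel autofluorescence of compounds in culture medium (DMEM, 10% FBS), no cells, measured at 540/590 nm. Rose Bengal sodium is the reference fluorophore for equivalence.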

[18] = biological target: Aryl hydrocarbon receptor (Homo sapiens) (UniProt P35869); experiment: qHTS assay to identify small molecule that activate the aryl hydrocarbon receptor (AhR) signaling pathway (AID 743085); note: nearly all actives have a fitted effect of over 15% in size; note: potency is the fitted concentration of half-maximal effect
Chain of Aryl hydrocarbon receptor (Homo sapiens) (P35869 whole entry, looked up): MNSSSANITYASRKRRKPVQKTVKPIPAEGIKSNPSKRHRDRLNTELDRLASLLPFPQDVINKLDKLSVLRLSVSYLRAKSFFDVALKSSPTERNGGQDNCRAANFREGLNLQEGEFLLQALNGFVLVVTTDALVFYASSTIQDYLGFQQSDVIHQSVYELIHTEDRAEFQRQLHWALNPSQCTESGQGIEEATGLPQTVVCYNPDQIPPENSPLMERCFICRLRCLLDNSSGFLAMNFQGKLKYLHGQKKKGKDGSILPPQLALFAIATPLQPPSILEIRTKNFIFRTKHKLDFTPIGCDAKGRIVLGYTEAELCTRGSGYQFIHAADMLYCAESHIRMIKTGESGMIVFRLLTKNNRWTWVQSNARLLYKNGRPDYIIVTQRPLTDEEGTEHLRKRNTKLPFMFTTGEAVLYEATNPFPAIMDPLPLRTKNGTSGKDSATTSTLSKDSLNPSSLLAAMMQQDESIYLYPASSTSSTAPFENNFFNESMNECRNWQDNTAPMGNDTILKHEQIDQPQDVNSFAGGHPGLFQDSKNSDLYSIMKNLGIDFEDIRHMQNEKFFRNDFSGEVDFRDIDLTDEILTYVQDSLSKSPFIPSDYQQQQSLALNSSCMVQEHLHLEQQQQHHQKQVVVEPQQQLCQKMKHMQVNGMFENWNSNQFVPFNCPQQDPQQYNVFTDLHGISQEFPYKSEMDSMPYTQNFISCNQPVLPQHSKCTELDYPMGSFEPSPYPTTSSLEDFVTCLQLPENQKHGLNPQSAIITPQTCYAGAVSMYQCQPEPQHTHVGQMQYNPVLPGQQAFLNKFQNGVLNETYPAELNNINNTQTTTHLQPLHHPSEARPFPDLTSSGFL
Outline: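 A multiplexed format paired cell viability (CellTiter-Fluor fluorescence) with AhR-dependent luciferase output (ONE-Glo luminescence) in the same wells of HepG2 DRE-luc cells after 24 h compound exposure at 37C.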
Tags give direction and shape of the fitted curve or compound fluorescence and quenching.

Compound | Potency [1] | Potency [2] | Potency [3] | Potency [4] | outcome [5] | Potency [6] | outcome [7] | Potency [8] | Potency [9] | Potency [10] | Potency [11] | Potency [12] | Potency [13] | Potency (Aromatase (Homo sapiens)) | Potency [14] | Potency [15] | Potency [16] | outcome [17] | Potency [18] | PLD induction [16]
O=C(O)CCCO | inactive | inactive | inactive | inactive | inactive | inactive | inactive | inactive | inactive | inactive | inactive | inactive | inactive | inactive | inactive | inactive | inactive |  |  | 
COC(=O)[C@H]1[C@@H](OC(=O)c2ccccc2)C[C@@H]2CC[C@H]1N2C | inactive | inactive | inactive | inactive | inactive | inactive | inactive | inactive | inactive | inactive | inactive | inactive | inactive | inactive | inactive | inactive | inactive | inactive |  | 
CC(N)Cc1ccc2c(c1)OCO2 (configuration not stated) | inactive | inactive | inactive | inactive | inactive | inactive | inactive |  | inactive | inactive | inactive | inactive | inactive | inactive | inactive | inactive |  |  | inactive | -3.76% [at 1.53 µM]
O=C1C[C@@H]2OCC=C3CN4CC[C@]56c7ccccc7N1[C@H]5[C@H]2[C@H]3C[C@H]46 (tested in a mixture with another compound) |  |  | inactive | inactive | inactive | inactive | inactive | inactive | inactive | inactive | inactive | inactive | inactive | inactive | inactive | inactive | inactive | inactive |  | 
Clc1ccc(C(Cn2ccnc2)OCc2csc3c(Cl)cccc23)c(Cl)c1 (configuration not stated) | inactive |  | inactive | inactive | inactive | inactive | inactive | inactive | inactive | inactive | inactive |  | inactive | 4.03 µM (active) | inactive | inactive | inactive | inactive | inactive | 
CCCSc1cc(OC)c(CCN)cc1OC |  | inactive |  | inactive | inactive | inactive | inactive | inactive | inactive | inactive | inactive | 0.258 µM (active) | inactive | 32.5 µM (active) |  | 32.5 µM (active) | inactive | inactive | 29 µM (active) | 
CC(C)[C@H]1C(=O)N2CCC[C@H]2[C@]2(O)O[C@](NC(=O)[C@@H]3C[C@@H]4c5cccc6[nH]cc(c56)C[C@H]4N(C)C3)(C(C)C)C(=O)N12 | inactive | inactive | inactive | inactive | inactive | inactive | inactive | inactive | inactive | inactive | inactive | 26.6 µM (active) | inactive | inactive | inactive |  | inactive | inactive | inactive | 
C[C@]12CC[C@H](O)C[C@H]1CC[C@@H]1[C@@H]2CC[C@]2(C)[C@@H](c3ccc(=O)oc3)C[C@H]3O[C@]132 | inactive | 0.75 µM (active) | 2.11 µM (active) | inactive | inactive | inactive | inactive | inactive | inactive | inactive | 2.68 µM (active) | 13.3 µM (active) | 1.34 µM (active) | inactive | inactive | inactive | inactive | inactive | inactive | 
Oc1ccc2c3c1O[C@H]1[C@@H](O)C=C[C@H]4[C@H](C2)NCC[C@@]341 | inactive | inactive | inactive |  | inactive | inactive | inactive | inactive | inactive | inactive | inactive | inactive |  | inactive | inactive | inactive | inactive | inactive | inactive | 
O=C1CN=C(c2ccccc2)c2cc(Cl)ccc2N1 | inactive | inactive | inactive | inactive | inactive | inactive | inactive | inactive | inactive | inactive | inactive |  | inactive | inactive | inactive | inactive | inactive | inactive | inactive | 
CC(C)C[C@H]1C(=O)N2CCC[C@H]2[C@]2(O)O[C@](NC(=O)[C@@H]3C[C@@H]4c5cccc6[nH]cc(c56)C[C@H]4N(C)C3)(C(C)C)C(=O)N12 | inactive | inactive |  | inactive | inactive | inactive | inactive | inactive | inactive | inactive | inactive | 29.8 µM (active) | inactive | inactive | inactive |  | inactive | inactive |  | 
C=CCC1([C@@H](C)CCC)C(=O)NC(=O)NC1=O | inactive | inactive | inactive | inactive | inactive | inactive | inactive | inactive | inactive | inactive | inactive |  | inactive | inactive | inactive | inactive | inactive | inactive | inactive | 
CCNC1(c2cccs2)CCCCC1=O (configuration not stated) | inactive | inactive | inactive | inactive | inactive | inactive | inactive | inactive | inactive | inactive | inactive | inactive | inactive | inactive | inactive | inactive | inactive | inactive | inactive | 
O=c1ccc2cc(O[C@@H]3O[C@H](CO)[C@@H](O)[C@H](O)[C@H]3O)c(O)cc2o1 | inactive | inactive |  | inactive | inactive | 10 µM [fluorescent] (active) | inactive | inactive | 8.91 µM (active) | inactive | inactive | inactive | inactive | inactive |  |  | inactive | inactive | inactive | 
